Assay results: ChEMBL document CHEMBL3988442, “University of Dundee, Small-Polar-MMV Screening Library” (2021)
For some assays here: Measured potencies and affinities stand elsewhere.

What was measured:
Design in all cases: scale not given: direction of the effect not stated beside the values
[1] = target: Protein translocase subunit SecA (Escherichia coli (strain K12)) (UniProt P10408); assay: Assay to Identify E. coli SecA ATPase Inhibitors; assay type: functional; settings: 30 µM
[2] = target: T1, Ubiquitin-activating enzyme e1, putative (Leishmania donovani (strain BPK282A1)) (UniProt E9BSI1); assay: Leishmania donovani Ubiquitin Activating Enzyme (LdE1); assay type: functional; settings: 30 µM
T1 sequence (whole entry): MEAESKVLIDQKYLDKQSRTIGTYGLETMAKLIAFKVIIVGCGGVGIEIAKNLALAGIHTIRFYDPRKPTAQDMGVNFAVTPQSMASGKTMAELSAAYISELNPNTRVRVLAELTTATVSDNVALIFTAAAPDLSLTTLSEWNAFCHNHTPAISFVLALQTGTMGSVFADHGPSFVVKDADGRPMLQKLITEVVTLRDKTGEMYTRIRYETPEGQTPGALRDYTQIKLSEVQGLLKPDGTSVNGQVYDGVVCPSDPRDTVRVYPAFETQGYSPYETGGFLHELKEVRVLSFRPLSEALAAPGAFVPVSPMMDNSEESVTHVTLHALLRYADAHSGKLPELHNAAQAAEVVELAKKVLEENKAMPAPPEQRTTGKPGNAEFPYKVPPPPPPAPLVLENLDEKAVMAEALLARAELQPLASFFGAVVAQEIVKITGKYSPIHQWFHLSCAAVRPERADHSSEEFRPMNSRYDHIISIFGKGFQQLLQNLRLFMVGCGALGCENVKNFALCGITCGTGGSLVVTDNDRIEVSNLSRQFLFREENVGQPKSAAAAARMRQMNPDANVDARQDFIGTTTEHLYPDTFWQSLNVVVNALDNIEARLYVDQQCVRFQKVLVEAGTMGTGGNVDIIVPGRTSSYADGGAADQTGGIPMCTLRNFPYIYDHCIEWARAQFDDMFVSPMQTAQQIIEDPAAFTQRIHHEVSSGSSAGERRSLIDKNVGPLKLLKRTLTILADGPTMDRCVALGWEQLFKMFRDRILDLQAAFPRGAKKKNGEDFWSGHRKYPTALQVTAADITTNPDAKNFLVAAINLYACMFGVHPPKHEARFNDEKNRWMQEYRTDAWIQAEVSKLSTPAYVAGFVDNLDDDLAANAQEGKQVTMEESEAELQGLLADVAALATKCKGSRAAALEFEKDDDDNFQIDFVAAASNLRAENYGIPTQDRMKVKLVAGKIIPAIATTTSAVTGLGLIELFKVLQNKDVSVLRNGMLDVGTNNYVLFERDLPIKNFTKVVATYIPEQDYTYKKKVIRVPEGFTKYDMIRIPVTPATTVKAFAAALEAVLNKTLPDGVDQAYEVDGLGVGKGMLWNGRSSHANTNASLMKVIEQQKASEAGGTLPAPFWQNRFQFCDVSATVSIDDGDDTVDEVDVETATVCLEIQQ

[3] = target: AMP-activated protein kinase, AMPK (Homo sapiens) (UniProt P54646+O43741+P54619+Q9UGJ0+Q9Y478+Q13131+Q9UGI9); assay: AMP-dependent Kinase enzyme assay. An in vitro enzyme assay that detects ADP turnover that is directly proportional to AMPK activity. This uses naive AMPK that is activated during the assay with MK-8722; assay type: functional; settings: 30 µM
[4] = target: Sialic acid-binding Ig-like lectin 9 (Homo sapiens) (UniProt Q9Y336); assay: Hs-Siglec9 ALPHAscreen SOP 20170721; settings: 10 µM
Chain of Sialic acid-binding Ig-like lectin 9 (Homo sapiens) (Q9Y336 whole entry): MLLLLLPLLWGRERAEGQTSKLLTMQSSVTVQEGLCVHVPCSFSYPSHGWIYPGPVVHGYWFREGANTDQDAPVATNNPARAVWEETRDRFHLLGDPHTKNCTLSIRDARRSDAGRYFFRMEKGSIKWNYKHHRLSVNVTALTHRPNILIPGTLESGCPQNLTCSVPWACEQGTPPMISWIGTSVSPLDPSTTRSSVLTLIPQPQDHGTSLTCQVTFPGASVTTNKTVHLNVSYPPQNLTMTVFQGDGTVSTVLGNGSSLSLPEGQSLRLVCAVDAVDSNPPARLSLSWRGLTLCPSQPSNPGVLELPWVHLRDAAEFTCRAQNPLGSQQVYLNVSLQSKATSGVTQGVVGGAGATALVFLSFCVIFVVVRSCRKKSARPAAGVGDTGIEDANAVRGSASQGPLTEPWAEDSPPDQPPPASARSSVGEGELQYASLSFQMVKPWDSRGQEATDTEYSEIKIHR

[5] = tested on: Trypanosoma cruzi; assay: Trypanosoma cruzi phosphomannomutase and mannose-1-phosphate guanylyltransferase assay; assay type: functional; settings: 10 µM
[6] = target: T2, Arginase-2, mitochondrial (Homo sapiens) (UniProt P78540); assay: in vitro enzyme assay to detect the production of urea directly proportional to the activity of Arginase II; assay type: functional; settings: 33.3 µM; further: in the data most compounds retested in dose-response had high values
T2 sequence (whole entry): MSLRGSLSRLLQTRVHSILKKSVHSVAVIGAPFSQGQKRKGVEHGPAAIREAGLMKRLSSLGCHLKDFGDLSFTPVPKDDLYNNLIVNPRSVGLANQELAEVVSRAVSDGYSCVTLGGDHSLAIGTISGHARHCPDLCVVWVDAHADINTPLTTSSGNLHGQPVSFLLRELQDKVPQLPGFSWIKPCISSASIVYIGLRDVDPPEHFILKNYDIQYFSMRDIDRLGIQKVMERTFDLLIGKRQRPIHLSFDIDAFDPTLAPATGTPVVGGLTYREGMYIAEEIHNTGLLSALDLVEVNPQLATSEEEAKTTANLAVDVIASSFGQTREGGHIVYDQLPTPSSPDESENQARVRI

[7] = target: T3, Proteasome subunit beta (Trypanosoma cruzi) (UniProt O96673); assay: Trypanosoma cruzi proteasome chymotrypsin-like activity (TcProtChymo) assay.; further: in the data most compounds retested in dose-response had high values; assay type: functional; settings: 9.37 µM
T3 sequence (whole entry): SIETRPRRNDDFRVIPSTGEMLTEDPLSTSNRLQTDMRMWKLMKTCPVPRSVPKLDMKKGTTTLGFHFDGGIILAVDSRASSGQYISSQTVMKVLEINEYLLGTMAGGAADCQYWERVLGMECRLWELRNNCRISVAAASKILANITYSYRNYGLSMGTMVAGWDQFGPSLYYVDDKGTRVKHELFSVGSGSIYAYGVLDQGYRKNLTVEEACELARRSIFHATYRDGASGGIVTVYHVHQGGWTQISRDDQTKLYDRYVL

[8] = species: Homo sapiens; assay: To identify inhibition of the IFN signalling (Jak-Stat) pathway via expression of an eGFP reporter gene under the control of an IFN-stimulated response element (ISRE) containing MxA promoter.; assay type: functional; settings: 30 µM
[9] = target: T4, Tyrosyl-tRNA synthetase, putative (Trypanosoma cruzi (strain CL Brener)) (UniProt Q4DSP6); assay: Trypanosoma cruzi tyrosyl tRNA synthetase (TcYRS) _High Tyrosine SOP; assay type: functional; settings: 30 µM; further: in the data most compounds retested in dose-response had high values
T4 sequence (whole entry): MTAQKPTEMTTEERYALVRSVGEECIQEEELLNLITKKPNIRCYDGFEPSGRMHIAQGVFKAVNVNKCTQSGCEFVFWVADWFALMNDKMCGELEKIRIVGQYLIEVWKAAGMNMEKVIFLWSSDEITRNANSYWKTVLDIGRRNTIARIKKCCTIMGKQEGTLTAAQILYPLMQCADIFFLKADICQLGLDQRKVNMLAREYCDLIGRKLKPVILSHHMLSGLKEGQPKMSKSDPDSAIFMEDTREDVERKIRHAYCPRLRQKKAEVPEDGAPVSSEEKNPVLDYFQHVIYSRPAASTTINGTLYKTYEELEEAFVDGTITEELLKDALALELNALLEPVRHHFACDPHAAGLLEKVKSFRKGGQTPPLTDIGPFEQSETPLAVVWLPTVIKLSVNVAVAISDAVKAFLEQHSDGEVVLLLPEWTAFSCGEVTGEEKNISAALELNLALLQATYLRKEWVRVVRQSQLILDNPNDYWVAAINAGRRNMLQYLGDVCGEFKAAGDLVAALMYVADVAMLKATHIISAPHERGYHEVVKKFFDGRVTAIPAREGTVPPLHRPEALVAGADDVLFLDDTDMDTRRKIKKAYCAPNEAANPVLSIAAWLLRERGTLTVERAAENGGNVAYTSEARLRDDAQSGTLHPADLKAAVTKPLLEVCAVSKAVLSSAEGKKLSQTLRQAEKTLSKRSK

[10] = target: T4, Tyrosyl-tRNA synthetase, putative (Trypanosoma cruzi (strain CL Brener)); assay: Trypanosoma cruzi tyrosyl tRNA synthetase (TcYRS) SOP; assay type: functional; settings: 30 µM
[11] = target: Chromo domain-containing protein 1 (Saccharomyces cerevisiae (strain ATCC 204508 / S288c) (Baker's yeast)) (UniProt P32657); assay: ScCHD-1 Enzyme Inhibition Assay; assay type: functional; settings: 30 µM; further: in the data most compounds retested in dose-response had high values
Chain of Chromo domain-containing protein 1 (Saccharomyces cerevisiae (strain ATCC 204508 / S288c) (Baker's yeast)) (P32657 whole entry, the tested form may be a part): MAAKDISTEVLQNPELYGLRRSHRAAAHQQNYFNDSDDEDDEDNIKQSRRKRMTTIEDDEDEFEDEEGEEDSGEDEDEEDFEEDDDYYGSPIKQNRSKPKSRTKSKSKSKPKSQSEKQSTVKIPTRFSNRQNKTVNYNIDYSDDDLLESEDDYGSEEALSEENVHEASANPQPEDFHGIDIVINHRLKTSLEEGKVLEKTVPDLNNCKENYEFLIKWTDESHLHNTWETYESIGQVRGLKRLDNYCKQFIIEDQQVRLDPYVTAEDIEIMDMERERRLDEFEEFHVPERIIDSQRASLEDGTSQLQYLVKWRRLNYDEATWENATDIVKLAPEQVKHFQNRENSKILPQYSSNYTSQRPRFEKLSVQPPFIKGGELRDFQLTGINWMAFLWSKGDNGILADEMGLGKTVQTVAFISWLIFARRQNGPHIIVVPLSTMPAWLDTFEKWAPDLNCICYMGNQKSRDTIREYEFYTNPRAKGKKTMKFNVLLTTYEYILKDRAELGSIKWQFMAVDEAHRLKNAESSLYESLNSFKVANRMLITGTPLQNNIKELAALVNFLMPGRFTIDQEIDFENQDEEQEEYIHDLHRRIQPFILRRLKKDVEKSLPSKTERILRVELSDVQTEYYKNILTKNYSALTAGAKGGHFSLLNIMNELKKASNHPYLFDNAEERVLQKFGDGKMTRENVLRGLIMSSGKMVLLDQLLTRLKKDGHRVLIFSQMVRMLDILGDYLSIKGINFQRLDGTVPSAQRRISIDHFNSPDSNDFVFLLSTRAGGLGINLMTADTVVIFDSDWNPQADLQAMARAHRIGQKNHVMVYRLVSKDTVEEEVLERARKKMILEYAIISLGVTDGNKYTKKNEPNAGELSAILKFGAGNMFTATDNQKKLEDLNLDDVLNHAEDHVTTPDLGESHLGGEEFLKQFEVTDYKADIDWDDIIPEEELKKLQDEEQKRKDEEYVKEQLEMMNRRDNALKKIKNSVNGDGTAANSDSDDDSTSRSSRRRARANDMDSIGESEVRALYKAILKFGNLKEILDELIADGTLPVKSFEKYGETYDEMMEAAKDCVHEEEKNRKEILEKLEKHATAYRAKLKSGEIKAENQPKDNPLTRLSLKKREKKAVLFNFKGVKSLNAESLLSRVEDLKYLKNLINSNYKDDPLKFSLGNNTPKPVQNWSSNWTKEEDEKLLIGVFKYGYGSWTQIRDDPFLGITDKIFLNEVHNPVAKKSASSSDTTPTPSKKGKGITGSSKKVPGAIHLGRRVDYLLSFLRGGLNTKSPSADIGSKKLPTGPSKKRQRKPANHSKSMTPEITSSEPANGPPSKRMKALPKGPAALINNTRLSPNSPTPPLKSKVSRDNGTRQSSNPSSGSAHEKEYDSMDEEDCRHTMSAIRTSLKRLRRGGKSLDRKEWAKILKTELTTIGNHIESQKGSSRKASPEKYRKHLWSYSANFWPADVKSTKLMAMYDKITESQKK

Chain of Protein translocase subunit SecA (Escherichia coli (strain K12)) (P10408 whole entry): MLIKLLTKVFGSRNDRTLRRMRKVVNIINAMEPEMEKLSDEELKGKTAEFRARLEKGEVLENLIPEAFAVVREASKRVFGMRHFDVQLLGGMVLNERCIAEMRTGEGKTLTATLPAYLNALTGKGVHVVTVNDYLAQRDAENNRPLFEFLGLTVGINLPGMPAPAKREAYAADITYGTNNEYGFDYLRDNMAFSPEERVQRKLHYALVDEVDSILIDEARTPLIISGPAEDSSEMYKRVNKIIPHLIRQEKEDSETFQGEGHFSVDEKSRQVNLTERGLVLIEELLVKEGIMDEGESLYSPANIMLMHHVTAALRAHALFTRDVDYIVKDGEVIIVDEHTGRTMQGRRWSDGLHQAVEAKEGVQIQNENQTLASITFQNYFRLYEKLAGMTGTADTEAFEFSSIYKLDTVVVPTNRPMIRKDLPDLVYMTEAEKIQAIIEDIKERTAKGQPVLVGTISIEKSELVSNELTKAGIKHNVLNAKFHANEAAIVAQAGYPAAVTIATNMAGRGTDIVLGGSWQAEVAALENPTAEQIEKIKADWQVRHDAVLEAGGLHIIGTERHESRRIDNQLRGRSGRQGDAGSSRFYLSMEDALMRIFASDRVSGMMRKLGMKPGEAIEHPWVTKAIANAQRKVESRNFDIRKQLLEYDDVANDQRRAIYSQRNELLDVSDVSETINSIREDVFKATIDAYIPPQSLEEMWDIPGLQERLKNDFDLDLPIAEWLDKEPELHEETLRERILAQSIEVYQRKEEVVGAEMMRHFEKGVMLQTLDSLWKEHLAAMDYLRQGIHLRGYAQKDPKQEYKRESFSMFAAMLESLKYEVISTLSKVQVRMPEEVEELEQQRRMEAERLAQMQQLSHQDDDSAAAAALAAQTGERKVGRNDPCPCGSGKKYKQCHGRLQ

| SMILES | Percent Effect [1] [%] | Percent Effect [2] [%] | Percent Effect [3] [%] | Percent Effect [4] [%] | Percent Effect [5] [%] | Percent Effect [6] [%] | Percent Effect [7] [%] | Percent Effect [8] [%] | Percent Effect [9] [%] | Percent Effect [10] [%] | Percent Effect [11] [%] |
| --- | --- | --- | --- | --- | --- | --- | --- | --- | --- | --- | --- |
| COCc1ccccc1NC(=O)[C@@H]1CCCN1C(=O)c1ccco1 | -0.218 | 9.72 | -5.33 | 20.1 | 2.82 | 6.62 | 12.8 | 8.02 | 1.05 | 5.13 | -1.82 |
| O=C([C@@H]1CC[C@@H]2[C@@H](CCN2Cc2cccc(F)c2)O1)N1CCCCO1 | 3 | -34.7 | 4.08 | 2.78 | -3.28 | -52.5 | 9.23 | 16.6 | 2.08 | 22.5 | -4.83 |
| CC(=O)N1CC(=O)N(c2cnn(C)c2)CC12CCN(Cc1ccsc1)C2 (stereo unspecified) | -5.9 | 2.7 | -4.89 | 3.54 | -6.05 | -1.25 | 18.3 | 13.5 | 3.96 | 3.66 | -3.49 |
| Cc1nc(CN2CCC(N(C)Cc3noc(C(C)C)n3)C2)cs1 (stereo unspecified) | 1.43 | -24.7 | -8.83 | 5.3 | -5.68 | -4.54 | 19 | 26 | 4.3 | 2.5 | -4.7 |
| Cn1cnnc1C1CCCN(C(=O)NCCNc2ccccn2)C1 (stereo unspecified) | -5.92 | 18.2 | 3.59 | 4.46 | 0.881 | 6.53 | 9.78 | 4.54 | 7.62 | 18.8 | -9.77 |
| Cc1nc(CN2CCCC(Cn3cc(CCO)nn3)C2)c[nH]1 (stereo unspecified) | -1.16 | 0 | -4.62 | 20.6 | 5.21 | 0.952 | 5.17 | -10.1 | 1.59 | 9.76 | -7.08 |
| CC(C)CN1CCC(C(=O)Nc2cc(C(F)(F)F)c[nH]c2=O)CC1 | -7.9 | 10.4 | 4.55 | 14.9 | 6.37 | -2.13 | 1.18 | -6.76 | 5.83 | 21.9 | -10.2 |
| CCN(C)c1ncnc2c1CCN(C(=O)N1CCCC1)CC2 | 1.86 | 10.7 | -0.0235 | 0.87 | -8.88 | -54.7 | 17.6 | -9.36 | 4.17 | 15 | -5.04 |
| Cn1cccc1CNC(=O)CCCc1nnc2ccccn12 | -4.97 | 6.67 | -2.6 | 1.09 | 3.14 | -8.28 | 12.4 | -1.85 | 3.17 | 2.56 | -6.43 |
| CC(C)C1CN(c2ncccn2)CCC(=O)N1Cc1ccc(F)cc1 (stereo unspecified) | -4.22 | 6.94 | -1.8 | -3.12 | -0.291 | 4.86 | 7.54 | 8.83 | 7.37 | 12.8 | -3.01 |
| O=C(NCCN1CCCCCC1=O)c1n[nH]c(=O)c2ccccc12 | -2.33 | 15.6 | 17.8 | -3.89 | -11.1 | 2.13 | 6.42 | 27.5 | -6.8 | 9.76 | -3 |
| OC(CN1CCN(Cc2nnc(C3CC3)o2)CC1)c1ccccc1 (stereo unspecified) | -4.5 | 10.1 | -8.23 | 15.1 | -3.31 | 1.9 | -3.19 | 17.6 | 2.46 | 13.9 | -2.36 |
| COCCNC(=O)NCCc1ccn(-c2ccccc2)n1 | -3.6 | -3.8 | 7.66 | 4.04 | 5.64 | -0.215 | 13.7 | 5.09 | -4.17 | 10.1 | -16.7 |
| CCN1CCN(C(=O)c2cc(C(=O)OC)nn2-c2ccccc2)CC1 | -1.39 | 18.4 | 3.57 | -5.6 | -5.26 | 11.5 | 15.2 | 20.6 | 7.35 | 7.32 | -8.31 |
| CC(C)CC1SCC(=O)Nc2c1cnn2-c1ccc(F)cc1 (stereo unspecified) | -4.89 | 6.67 | 1.34 | 3.64 | 4.91 | -3.35 | 2.03 | 1.9 | 6.35 | 7.69 | -4.25 |
| CO[C@H]1CO[C@@]2(CCCN(C(=O)C3=CCCCC3)C2)C1 | -5.62 | 13.3 | 1.22 | -1.82 | 1.35 | -47.5 | 8.03 | 0.996 | 3.12 | 2.5 | -8 |
